Only some compounds are listed: those with a hit (about 0.38% of all), similar ones and a draw of the others.
Rac1 wt modul: wildtype Rac1 GTP binding modulators, primary screen, biochemical, GST-Rac1 beads, flow cytometry, multiplex; hit rate 0.27% among 190,000; GTP binding activity (% of control), % at 10 µM; AID 757, 2007; fluorescent GTP binding; actives lie on both sides; 0 = cold GTP competed, 100 = untreated;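 active means GTP binding activity at least 20 points away from the 100% control level, either lower or higher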
Rac1 mut GTP: GTP binding modulators of activated mutant Rac1, primary screen, biochemical, bead-based flow cytometry, multiplex, fluorescent GTP | hit rate 0.11% among 190,000 | percent activity (GTP binding), % at 10 µM | GST-Rac1 activated beads; actives lie on both sides; 100% means binding = to untreated wells;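 active means GTP binding at least 20 percentage points away from the 100% baseline, in either direction, so actives lie on both sides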
Rab7 wt modul: modulators of GTP binding to Rab7, primary screen, biochemical, wildtype, multiplex bead flow cytometry. GTP binding activity (percent of control), % at 10 µM. AID 758, 2007. hit rate 0.055% among 190,000. Rab7 GTPase wild type (dog), Bodipy-FL-GTP binding. GST-Rab7 beads, fluorescent GTP binding; actives lie on both sides; untreated = 100%, excess cold GTP = 0%;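 active means fluorescent GTP binding to Rab7 beads changed by at least 20 points from the 100% baseline, either direction, mostly lower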;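 further: median green fluorescence of bound Bodipy-FL-GTP per Rab7 bead population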
Cdc42 wt GTP: modulators of GTP binding to wildtype Cdc42, primary screen, biochemical, multiplex bead flow cytometry, Bodipy-GTP | Cell division control protein 42 homolog (Homo sapiens), P60953 | GST-Cdc42 beads; actives lie on both sides | percent activity (GTP binding), % at 10 µM | hit rate 0.2% among 190,000 | AID 761, 2007;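 active means percent activity GTP binding at least 20 points away from the 100% baseline, either down as inhibitor or up as activator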;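 further: median bead fluorescence of bound Bodipy-FL-GTP at 100 nM; 0% = excess unlabeled GTP control and 100% = no compound control; below 100% means less GTP binding so inhibitor and above means activator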
Target sequence (P60953 whole entry, looked up): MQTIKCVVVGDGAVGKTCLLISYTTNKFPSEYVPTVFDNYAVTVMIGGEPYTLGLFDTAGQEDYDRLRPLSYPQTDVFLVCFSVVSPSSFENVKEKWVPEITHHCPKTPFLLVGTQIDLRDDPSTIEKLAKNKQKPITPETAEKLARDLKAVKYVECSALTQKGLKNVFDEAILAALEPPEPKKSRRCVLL
Rab2A wt mod: modulators of GTP binding to Rab2A wildtype, primary screen, biochemical, dog, bead-based flow cytometry, multiplex; Ras-related protein Rab-2A (Canis lupus familiaris), P61105; GST-Rab2 wt beads, Bodipy-GTP binding; GTP binding activity, % at 10 µM; hit rate 0.19% among 190,000;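 active means GTP binding activity at least 20 points away from 100%, either lowered or raised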;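 further: 0% = beads with excess unlabeled GTP and 100% = no-compound control corrected for plate trend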
HRas wt GTP bind: modulators of GTP binding to HRas wildtype, primary screen, biochemical, bead-based flow cytometry, multiplex; GTPase HRas (Homo sapiens), P01112; GST-Ras wt beads, Bodipy-FL-GTP binding; actives lie on both sides; GTP binding activity, % at 10 µM; hit rate 0.14% among 190,000; AID 759, 2007;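 active means GTP binding activity at least 20% away from the 100% baseline, either lowered as inhibitor or raised as activator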;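 further: 0% = unlabeled GTP competition control and 100% = no-compound control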
Target sequence (P01112 whole entry, looked up): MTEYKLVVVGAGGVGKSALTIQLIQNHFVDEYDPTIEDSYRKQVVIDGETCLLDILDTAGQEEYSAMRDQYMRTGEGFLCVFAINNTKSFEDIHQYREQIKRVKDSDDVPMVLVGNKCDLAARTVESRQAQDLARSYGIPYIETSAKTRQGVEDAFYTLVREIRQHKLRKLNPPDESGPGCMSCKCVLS
* = called active by the depositor; ? = inconclusive; . = no result shown; [ ] = dose if it differs, or a comment.

SMILES | Rac1 wt modul | Rac1 mut GTP | Rab7 wt modul | Cdc42 wt GTP | Rab2A wt mod | HRas wt GTP bind
CCOc1ccc2c(c1)c(N=Nc1cccc(C(=O)O)c1)c(O)n2C | 93 | 95 | 98 | 99 | 95 | 96
Nc1nc(CN2CCN(c3ccccc3F)CC2)nc(N2CCCc3ccccc32)n1 | 87 | 80 | 88 | 79* | 83 | 87
O=C(O)C1=C[C@H](c2ccc(C(F)(F)F)cc2)C[C@H](OCc2ccc(CO)cc2)O1 | 77* | 76* | 90 | 74* | 76* | 80
CCn1c2ccccc2c2nc3ccccc3nc21 | 101 | 98 | 102 | 98 | 100 | 101
c1ccc(CN(Cc2ccccc2)c2nn[nH]n2)cc1 | 94 | 89 | 103 | 91 | 92 | 93
O=C(NNc1nc(-c2ccccc2)c2cc(Br)ccc2n1)c1ccc(S(=O)(=O)N2CCOCC2)cc1 | 67* | 87 | 84 | 82 | 75* | 81
COc1ccc(C(=O)N/C(=C\c2cccc([N+](=O)[O-])c2)C(=O)Nc2cccc(C(=O)O)c2)cc1 | 64* | 82 | 92 | 62* | 60* | 69*
CCN1/C(=C/C=C/C=C/c2sc3ccccc3[n+]2CC)Sc2ccccc21 | 89 | ? | . | 63* | 57* | 51*
CCSCc1nnc(SCC(=O)Nc2ccc(OC)cc2)n1C | 98 | 96 | 101 | 96 | 99 | 99
Clc1ccc(Cn2ncc3c(N4CCCC4)ncnc32)cc1 | 100 | 97 | 97 | 99 | 100 | 100
Cc1cc(=O)[nH]c2ccccc12 | 107 | 101 | 107 | 108 | 105 | 107
NC1=NS(=O)(=O)NC1c1ccc(Br)cc1 (stereo unspecified) | 97 | 97 | 96 | 96 | 97 | 96
Cc1cc(C)n2nc(SCC(=O)Nc3ccccc3)nc2n1 | 99 | 96 | 96 | 97 | 97 | 96
CCc1cc(C(=O)N2CCCC(CNS(=O)(=O)c3cccs3)C2)n(C)n1 (stereo unspecified) | 97 | 95 | 96 | 95 | 95 | 95
COc1cccc(-n2nnnc2S(C)(=O)=O)c1 | 85 | 70* | 92 | 72* | 85 | 90
COC(=O)c1ccc2nc(Nc3nc4c(F)cc(F)cc4s3)sc2c1 | 81 | 80 | 85 | 82 | 79* | 85
Cc1ccc(NC(=O)CN2C(=O)S/C(=C\c3ccc(-c4cccc(C(=O)O)c4C)o3)C2=O)cc1C | 84 | 82 | 97 | 79* | 82 | 89
COc1ccc(-c2c(C#N)c(N)nc3c2CCc2ccccc2-3)cc1OC | 105 | 95 | 97 | 98 | 98 | 100
CCNC(=O)c1ccccc1SCC(=O)Nc1ccc(F)cc1 | 101 | 92 | 101 | 90 | 95 | 98
COc1ccc(S(=O)(=O)Nc2cc3c(cc2C(C)=O)OCO3)cc1 | 97 | 96 | 93 | 94 | 95 | 93
Cc1nc2cccc(C)n2c(=O)c1Cl | 120*[activator] | 101 | 105 | 113 | 110 | 109
CCNC(=O)c1cc2c(=O)n3cccc(C)c3nc2n(CCc2ccccc2)c1=N | 81 | 82 | 87 | 71* | 72* | 71*
COC(=O)c1cc2nc(-c3ccc(OC)c(OC)c3)cc(C(F)(F)F)n2n1 | 100 | 100 | 101 | 98 | 99 | 99
COc1ccc(C2=Nn3c(nnc3-c3ccccc3)SC2)cc1OC | 78* | 90 | 93 | 80 | 82 | 80
COC(=O)c1ccc2c(c1)N(Cc1nc(-c3cccc(C)c3)oc1C)C(=O)C1CCCN21 (stereo unspecified) | 100 | 96 | 99 | 97 | 99 | 98
SMILES | Rac1 wt modul | Rac1 mut GTP | Rab7 wt modul | Cdc42 wt GTP | Rab2A wt mod | HRas wt GTP bind
Cc1nc2nc(SCC(=O)O)nn2c(C)c1Cc1c(F)cccc1Cl | 78* | 70* | 87 | 72* | 73* | 78*
CC(C)c1nc2sc3c(=O)[nH]c(=S)[nH]c3c2c2c1CCC2 | 98 | 96 | 101 | 100 | 93 | 97
COc1ccc(C(=O)NCC(=O)OCC(=O)Nc2sccc2C#N)cc1OC | 93 | 91 | 95 | 86 | 89 | 92
C/C(=N\Nc1cc(C)nc(-c2ccccc2)n1)c1cccc([N+](=O)[O-])c1 | 73* | 86 | 89 | 82 | 84 | 88
O=C1/C(=C\c2cccnc2)Sc2ccccc21 | 84 | 88 | 90 | 72* | 89 | 90
CSc1nc2ccc(NC(=O)C3CC(=O)N(Cc4ccco4)C3)cc2s1 (stereo unspecified) | 91 | 90 | 82 | 75* | 86 | 81
Cc1cc(NS(=O)(=O)c2ccccc2)c(C)c(Cl)c1O | 105 | 103 | 98 | 106 | 101 | 101
Cn1cccc1/C=C1\SC(=S)N(NC(=O)c2ccccc2Cl)C1=O | 78* | 89 | 90 | 88 | 83 | 89
CCc1ccccc1NC1=NCC(=O)N1C1CCCC1 | 102 | 96 | 104 | 93 | 97 | 99
NC(=O)c1c(NC(=O)c2cnccn2)sc2c1CCCC2 | 70* | 85 | 87 | 82 | 80 | 83
CCC(C)(NC(=O)c1ccc2c(c1)OCO2)C(=O)NC1CCCCC1 (stereo unspecified) | 102 | 94 | 93 | 100 | 98 | 100
COc1cc(SC#N)ccc1N=Cc1c(C)[nH]n(-c2ccc(Cl)cc2)c1=O | 93 | 96 | 97 | 95 | 90 | 94
COc1cc(/C=N/NC(=O)C(Cc2c[nH]c3ccccc23)NC(=O)OCC(C)C)cc([N+](=O)[O-])c1O (stereo unspecified) | 88 | 88 | 91 | 89 | 87 | 88
O=C(CCCOc1ccccc1)Nc1ccc(S(=O)(=O)Nc2ccccn2)cc1 | 96 | 98 | 95 | 97 | 95 | 93
FC(F)(F)c1cccc(NC(=S)NNC(=S)NCc2ccccc2)c1 | 80 | 80* | 86 | 81 | 84 | 86

Compound activity from PubChem.
